# Assay results from the supplement of paper PMC10849652.
# The full data set covers some 7,900 targets. This sample favours those with a hit. About 0.6% of all pairs of compound and target were hits. Unmarked numbers belong to inactive results.
# Tests used:
# Experiment in all cases: log2 fold change, soluble protein after heating vs DMSO (PISA); higher = thermal stabilisation; K562 cells, 10 uM, 30 min; active = over 0.2 and 3.5 SD of the protein, either way, in both replicates (recomputed)
# [1] = compound: CC1=C(C=C(C=C1)NC(=O)C2=CC(=CC=C2)C(C)(C)C#N)NC3=CC4=C(C=C3)N=CN(C4=O)C
# How it was run: (§1)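 K562 cells at 2×10^6 cells/mL were treated for 30 min with 10 μM compound, and aliquots were heated for 3 min over 48°C-58°C before pooling. Extraction used PBS with 0.5% NP-40 at 4°C, and soluble protein was the supernatant after 21,000xg for 90 min, measured by TMTpro 16plex LC-MS/MS with channel sums equalised. Thermal stability values, relative to control samples and from duplicates, are log2 fold changes.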
# [2] = compound: CC1=C(C=C(C=C1)NC(=O)C2=CC(=CC=C2)N(C)C)NC(=O)C3=CC=C(C=C3)O
# How it was run: as §1
# [3] = compound: CC1=CC=C(C=C1)SC2=C3C=C(SC3=CN=C2)C(=O)N
# How it was run: as §1
# [4] = compound: CC1=NC(=CC=C1)C2=C(N=C(N2)C(C)(C)C)C3=CC4=NC=CN=C4C=C3
# How it was run: as §1
# Nexturastat A = compound: CCCCN(Cc1ccc(C(=O)NO)cc1)C(=O)Nc1ccccc1 [Nexturastat A]
# How it was run: as §1
# vemurafenib = compound: CCCS(=O)(=O)Nc1ccc(F)c(C(=O)c2c[nH]c3ncc(-c4ccc(Cl)cc4)cc23)c1F [vemurafenib]
# How it was run: as §1
# [5] = compound: CCCS(=O)(=O)Nc1ccc(F)c(C(=O)c2c[nH]c3ncc(Cl)cc23)c1F
# How it was run: as §1
# [6] = compound: CCCc1cc(C)[nH]c(=O)c1CNC(=O)c1cc(-c2ccnc(N3CCN(C)CC3)c2)cc2c1cnn2C(C)C
# How it was run: as §1
# givinostat = compound: CCN(CC)Cc1ccc2cc(COC(=O)Nc3ccc(C(=O)NO)cc3)ccc2c1 [givinostat]
# How it was run: as §1
# barasertib = compound: CCN(CCCOc1ccc2c(Nc3cc(CC(=O)Nc4cccc(F)c4)[nH]n3)ncnc2c1)CCOP(=O)(O)O [barasertib]
# How it was run: as §1
# Chain of UniProt Q5VIR6 (Q5VIR6 whole entry, looked up): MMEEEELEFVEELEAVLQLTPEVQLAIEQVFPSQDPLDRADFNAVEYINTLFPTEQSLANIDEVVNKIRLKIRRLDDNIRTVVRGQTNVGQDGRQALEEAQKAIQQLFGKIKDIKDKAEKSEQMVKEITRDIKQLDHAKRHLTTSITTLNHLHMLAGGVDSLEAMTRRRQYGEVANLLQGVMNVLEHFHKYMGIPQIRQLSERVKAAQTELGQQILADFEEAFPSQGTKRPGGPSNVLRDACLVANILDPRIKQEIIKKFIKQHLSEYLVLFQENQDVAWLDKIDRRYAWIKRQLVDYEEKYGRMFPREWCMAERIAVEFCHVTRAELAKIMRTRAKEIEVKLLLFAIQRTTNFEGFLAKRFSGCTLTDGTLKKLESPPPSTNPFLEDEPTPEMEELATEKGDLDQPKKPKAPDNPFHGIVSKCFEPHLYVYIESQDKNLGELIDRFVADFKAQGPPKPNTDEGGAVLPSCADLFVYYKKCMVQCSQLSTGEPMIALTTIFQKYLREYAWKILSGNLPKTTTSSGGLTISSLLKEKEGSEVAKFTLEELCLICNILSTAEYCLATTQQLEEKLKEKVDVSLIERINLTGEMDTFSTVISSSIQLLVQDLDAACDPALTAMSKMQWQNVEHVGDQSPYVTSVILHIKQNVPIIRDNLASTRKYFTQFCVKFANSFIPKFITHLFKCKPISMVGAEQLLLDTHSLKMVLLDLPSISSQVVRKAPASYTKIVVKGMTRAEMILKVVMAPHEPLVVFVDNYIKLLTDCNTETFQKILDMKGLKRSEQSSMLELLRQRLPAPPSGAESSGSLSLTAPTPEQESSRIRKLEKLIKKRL
# Chain of UniProt Q5TAX3 (Q5TAX3 whole entry, looked up): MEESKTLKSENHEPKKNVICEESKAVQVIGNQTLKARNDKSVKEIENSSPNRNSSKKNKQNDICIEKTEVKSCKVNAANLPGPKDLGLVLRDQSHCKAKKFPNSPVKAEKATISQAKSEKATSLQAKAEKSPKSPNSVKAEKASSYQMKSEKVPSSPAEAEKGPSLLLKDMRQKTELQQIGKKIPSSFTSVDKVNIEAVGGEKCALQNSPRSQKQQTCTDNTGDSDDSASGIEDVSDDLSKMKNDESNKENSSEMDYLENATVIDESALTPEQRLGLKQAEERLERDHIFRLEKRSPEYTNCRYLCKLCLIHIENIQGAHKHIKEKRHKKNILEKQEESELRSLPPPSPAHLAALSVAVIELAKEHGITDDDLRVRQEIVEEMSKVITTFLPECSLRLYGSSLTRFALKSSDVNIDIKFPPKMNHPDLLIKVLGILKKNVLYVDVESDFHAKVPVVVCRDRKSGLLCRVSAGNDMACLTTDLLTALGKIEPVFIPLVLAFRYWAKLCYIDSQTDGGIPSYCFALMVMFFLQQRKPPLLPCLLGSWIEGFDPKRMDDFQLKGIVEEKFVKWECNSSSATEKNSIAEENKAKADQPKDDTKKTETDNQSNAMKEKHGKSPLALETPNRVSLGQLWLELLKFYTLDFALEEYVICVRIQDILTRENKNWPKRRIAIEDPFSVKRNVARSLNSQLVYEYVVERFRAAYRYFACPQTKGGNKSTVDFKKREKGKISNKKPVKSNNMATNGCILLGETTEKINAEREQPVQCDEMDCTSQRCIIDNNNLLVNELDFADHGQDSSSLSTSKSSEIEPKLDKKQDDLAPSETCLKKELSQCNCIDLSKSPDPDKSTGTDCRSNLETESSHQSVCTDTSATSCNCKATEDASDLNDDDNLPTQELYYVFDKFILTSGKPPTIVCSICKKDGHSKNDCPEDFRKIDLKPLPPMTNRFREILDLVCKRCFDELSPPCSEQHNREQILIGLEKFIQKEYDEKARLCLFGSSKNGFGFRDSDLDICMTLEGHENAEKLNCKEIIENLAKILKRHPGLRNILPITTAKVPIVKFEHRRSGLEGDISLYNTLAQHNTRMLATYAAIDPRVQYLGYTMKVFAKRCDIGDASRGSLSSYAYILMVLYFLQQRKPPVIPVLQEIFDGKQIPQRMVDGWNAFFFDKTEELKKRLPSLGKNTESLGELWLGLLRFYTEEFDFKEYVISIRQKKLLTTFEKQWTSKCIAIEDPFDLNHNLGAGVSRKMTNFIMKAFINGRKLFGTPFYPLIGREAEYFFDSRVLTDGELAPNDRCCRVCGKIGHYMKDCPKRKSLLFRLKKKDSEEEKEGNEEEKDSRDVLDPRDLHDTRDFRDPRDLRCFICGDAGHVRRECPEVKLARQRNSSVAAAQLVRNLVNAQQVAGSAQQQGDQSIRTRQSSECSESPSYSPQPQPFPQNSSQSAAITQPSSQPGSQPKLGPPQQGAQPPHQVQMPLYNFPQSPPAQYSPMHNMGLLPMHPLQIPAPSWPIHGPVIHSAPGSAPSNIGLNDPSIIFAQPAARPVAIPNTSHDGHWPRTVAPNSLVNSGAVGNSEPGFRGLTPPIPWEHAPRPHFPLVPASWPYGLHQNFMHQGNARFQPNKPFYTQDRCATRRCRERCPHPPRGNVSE
# Chain of UniProt Q7Z392 (Q7Z392 whole entry, looked up): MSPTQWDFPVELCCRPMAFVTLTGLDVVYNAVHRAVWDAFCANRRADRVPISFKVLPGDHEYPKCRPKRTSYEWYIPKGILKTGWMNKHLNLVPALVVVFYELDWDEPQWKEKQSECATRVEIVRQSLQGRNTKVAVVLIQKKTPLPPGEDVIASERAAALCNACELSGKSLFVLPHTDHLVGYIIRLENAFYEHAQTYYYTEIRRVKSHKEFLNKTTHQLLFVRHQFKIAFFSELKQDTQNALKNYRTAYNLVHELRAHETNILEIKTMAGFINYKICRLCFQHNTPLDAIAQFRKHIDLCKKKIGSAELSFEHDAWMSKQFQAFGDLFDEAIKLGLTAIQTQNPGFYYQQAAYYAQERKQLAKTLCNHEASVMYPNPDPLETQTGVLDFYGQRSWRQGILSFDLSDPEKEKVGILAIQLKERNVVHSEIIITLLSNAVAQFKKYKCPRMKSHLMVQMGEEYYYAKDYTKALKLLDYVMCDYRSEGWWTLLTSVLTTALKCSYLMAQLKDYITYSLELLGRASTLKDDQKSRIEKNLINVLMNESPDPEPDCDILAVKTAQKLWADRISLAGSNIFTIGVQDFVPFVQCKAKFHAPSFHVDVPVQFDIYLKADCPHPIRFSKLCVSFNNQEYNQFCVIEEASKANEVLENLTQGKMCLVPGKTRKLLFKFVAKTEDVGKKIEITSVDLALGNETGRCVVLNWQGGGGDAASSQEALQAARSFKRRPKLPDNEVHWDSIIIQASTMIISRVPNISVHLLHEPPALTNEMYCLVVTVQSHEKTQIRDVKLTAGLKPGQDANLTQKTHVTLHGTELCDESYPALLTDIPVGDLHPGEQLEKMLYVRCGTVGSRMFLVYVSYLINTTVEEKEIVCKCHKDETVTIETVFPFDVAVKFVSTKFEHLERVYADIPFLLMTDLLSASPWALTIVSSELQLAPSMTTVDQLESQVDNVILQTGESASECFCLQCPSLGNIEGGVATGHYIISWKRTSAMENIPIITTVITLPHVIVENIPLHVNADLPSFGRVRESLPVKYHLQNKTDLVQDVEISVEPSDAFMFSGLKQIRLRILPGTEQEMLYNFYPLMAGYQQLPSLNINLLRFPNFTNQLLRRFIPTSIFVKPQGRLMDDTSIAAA
# Chain of UniProt Q8TBZ6 (Q8TBZ6 whole entry, looked up): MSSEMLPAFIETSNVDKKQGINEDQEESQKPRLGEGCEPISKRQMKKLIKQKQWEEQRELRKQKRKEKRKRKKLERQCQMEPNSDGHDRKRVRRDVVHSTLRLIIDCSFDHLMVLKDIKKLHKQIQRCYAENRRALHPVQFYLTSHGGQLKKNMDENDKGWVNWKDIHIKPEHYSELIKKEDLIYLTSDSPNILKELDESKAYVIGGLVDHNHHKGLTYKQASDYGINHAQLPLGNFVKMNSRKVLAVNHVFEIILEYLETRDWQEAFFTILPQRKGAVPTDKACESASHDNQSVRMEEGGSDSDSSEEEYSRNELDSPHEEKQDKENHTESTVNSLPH
# Chain of UniProt Q9NQH7 (Q9NQH7 whole entry, looked up): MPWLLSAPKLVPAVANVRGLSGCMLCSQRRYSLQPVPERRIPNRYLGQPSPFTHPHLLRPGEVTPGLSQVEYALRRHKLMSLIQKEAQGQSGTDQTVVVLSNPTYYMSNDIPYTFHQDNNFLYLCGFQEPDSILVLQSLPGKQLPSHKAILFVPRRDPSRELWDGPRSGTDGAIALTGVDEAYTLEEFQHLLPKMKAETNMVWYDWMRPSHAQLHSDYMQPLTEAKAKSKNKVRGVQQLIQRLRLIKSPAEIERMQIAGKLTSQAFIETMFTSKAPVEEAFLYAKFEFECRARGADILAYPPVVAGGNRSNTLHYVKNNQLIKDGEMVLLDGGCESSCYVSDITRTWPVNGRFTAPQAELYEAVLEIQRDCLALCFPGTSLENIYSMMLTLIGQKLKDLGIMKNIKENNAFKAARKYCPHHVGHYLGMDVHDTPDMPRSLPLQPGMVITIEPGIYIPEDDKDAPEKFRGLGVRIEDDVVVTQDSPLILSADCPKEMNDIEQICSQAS
# Chain of UniProt P30291 (P30291 whole entry, looked up): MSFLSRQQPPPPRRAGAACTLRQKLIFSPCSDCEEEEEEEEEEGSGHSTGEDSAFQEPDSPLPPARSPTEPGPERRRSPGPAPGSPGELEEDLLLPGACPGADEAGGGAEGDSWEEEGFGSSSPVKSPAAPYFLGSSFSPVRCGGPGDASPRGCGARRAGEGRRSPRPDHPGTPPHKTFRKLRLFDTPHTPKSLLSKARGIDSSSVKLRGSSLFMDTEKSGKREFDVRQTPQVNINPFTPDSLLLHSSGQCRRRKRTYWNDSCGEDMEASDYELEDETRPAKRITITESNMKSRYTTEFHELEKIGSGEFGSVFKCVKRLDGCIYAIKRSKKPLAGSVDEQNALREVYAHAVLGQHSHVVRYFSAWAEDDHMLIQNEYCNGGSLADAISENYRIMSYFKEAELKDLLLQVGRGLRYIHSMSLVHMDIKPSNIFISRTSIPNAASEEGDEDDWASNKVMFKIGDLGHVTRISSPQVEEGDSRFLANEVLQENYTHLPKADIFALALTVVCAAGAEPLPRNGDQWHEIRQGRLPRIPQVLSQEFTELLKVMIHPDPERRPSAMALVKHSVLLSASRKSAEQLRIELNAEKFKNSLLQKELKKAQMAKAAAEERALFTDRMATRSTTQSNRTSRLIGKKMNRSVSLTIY
Target,log2 fold change [1],log2 fold change [2],log2 fold change [3],log2 fold change [4],log2 fold change (Nexturastat A),log2 fold change (vemurafenib),log2 fold change [5],log2 fold change [6],log2 fold change (givinostat),log2 fold change (barasertib)
UQCR10 (UniProt Q9UDW1),0.103,-0.086,0.069,-0.014,-0.049,-0.042,-0.018,0.007,-0.05,-0.042
WDR18 (UniProt Q9BV38),-0.042,0.08,0.016,0.014,-0.035,0.04,-0.003,0.004,-0.025,0.013
TUT4 (UniProt Q5TAX3),-0.124,-0.106,-0.081,-0.121,0.449,-0.129,-0.008,-0.124,0.069,0.027
TMEM189-UBE2V1 (UniProt I3L0A0),-0.067,0.017,0.006,-0.003,-0.042,-0.005,-0.056,-0.182,0.024,-0.054
VPS53 isoform 4 (UniProt Q5VIR6),-0.037,-0.053,0.01,-0.031,0.022,0.046,0.003,0.03,0.045,0.045
WAPL isoform 3 (UniProt Q7Z5K2),-0.038,-0.109,0.056,-0.006,-0.134,0.097,0.083,-0.054,0.149,0.201
TRAPPC11 (UniProt Q7Z392),0.098,0.01,-0.014,-0.053,0.046,0.033,0.025,-0.012,0.037,0.025
TMEM214 (UniProt Q6NUQ4),-0.038,-0.054,0.023,0.007,0.062,0.046,0.065,0,0.021,-0.03
TTI2 (UniProt Q6NXR4),0.021,-0.039,0.024,0.023,0.113,0.047,0.06,-0.018,0.135,-0.028
TNFRSF10A (UniProt O00220),0.006,0.035,0.016,-0.015,0.089,-0.073,-0.044,0.004,-0.042,0.016
TOE1 (UniProt Q96GM8),0.099,0.056,-0.012,-0.109,0.078,-0.016,0.048,0.059,-0.055,-0.063
VPS18 (UniProt Q9P253),0.051,-0.025,-0.029,-0.004,0.04,0.017,0.017,0.004,0.035,0.088
XPO5 (UniProt Q9HAV4),0.031,-0.039,0.054,0.031,-0.053,0.013,0.056,0.014,-0.029,0.029
UBAP2L isoform 1 (UniProt Q14157),-0.057,0.035,-0.016,0.025,0.012,-0.083,0.246 (active),-0.045,-0.261 (active),-0.011
UTP4 (UniProt Q969X6),-0.036,0.029,0.009,-0.007,-0.06,-0.028,-0.021,-0.019,-0.033,-0.005
XPNPEP3 (UniProt Q9NQH7),-0.045,0.024,0.005,0.017,-0.08,0.011,-0.012,0.013,-0.218,-0.016
TRIM4 (UniProt Q9C037),-0.031,0.023,-0.029,-0.076,0.1,-0.297,-0.041,0.046,-0.086,0.011
USP3 (UniProt Q9Y6I4),0.026,-0.016,0.085,0.069,0.01,0.112,0.192,-0.069,-0.022,0.067
UCHL5 isoform 3 (UniProt Q9Y5K5),-0.09,-0.145,0.048,-0.213,0.07,-0.02,0.243,0.047,0.056,0.048
WDR43 (UniProt Q15061),-0.015,0.018,0.009,-0.001,-0.097,-0.027,0.012,-0.061,-0.007,-0.033
WEE1 (UniProt P30291),-0.037,0.02,-0.304,-0.046,0.322,0,0,-0.137,0.037,-0.005
TRMT10A (UniProt Q8TBZ6),0.006,-0.004,0.063,0.031,-0.079,0.014,-0.017,-0.011,-0.004,-0.019
USP48 isoform 8 (UniProt Q86UV5),0.128,-0.094,-0.054,0.119,-0.006,0.162,0.142,0.103,0.144,0.14
TSG101 (UniProt Q99816),0,-0.011,-0.001,0.025,-0.017,0.021,0.024,-0.057,0.035,0.046
TUBAL3 (UniProt A6NHL2),0.152,-0.062,0.005,0.094,-0.106,0.121,-0.033,-0.207,0.006,-0.028
UBAP1 isoform 4 (UniProt Q9NZ09),0.082,-0.002,0.135,-0.015,-0.049,0.005,0.159,0.018,0.13,0.033
UPF3B (UniProt Q9BZI7),-0.047,-0.004,0,-0.053,0.29,-0.108,-0.069,0.139,0.03,-0.058
VPS8 (UniProt Q8N3P4),-0.011,-0.003,-0.034,0.058,0.032,0.048,0.126,-0.04,0.014,0.028
TMEM41A (UniProt Q96HV5),0.039,0.093,0.002,0.014,-0.138,-0.163,-0.101,-0.021,-0.043,0.001
XPO6 (UniProt Q96QU8),0.008,-0.221,0.041,-0.369,0.767 (active),0.082,0.13,0.028,0.068,-0.003
